Experimental data taken from PubChem BioAssay (NCATS).
Inconclusive results are not listed. Where a call stands in place of a potency, no number is given. A structure can be active in one record and inactive in another. Activity calls are given as the source filed them. Calls follow the shape of the dose curve; as a rule, active = well fitted inhibition curve with a large enough effect; inconclusive = small, poorly fitted or top-dose-only effect; inactive = flat fitted curve, though single readings scatter.

test: Primary qHTS for inhibitors of nuclear receptor binding SET domain protein 2 (NSD2) in an isogenic RCH-ACV NSD2 p.E1099K mutant (9B) (AID 1645876); conditions: RCH-ACV (leukaemia line) NSD2 E1099K (9B) viability, CellTiter-Glo, 72 h; series mostly up to 44.9 µM; also: nearly all actives have a fitted effect of over 70% in size
Potency is read from the fitted curve at half-maximal effect.

SMILES | Potency | activity change, negative = viability loss
CCCCN(CCCC)CC(O)c1cc(Cl)cc2c1-c1ccc(Cl)cc1/C2=C/c1ccc(Cl)cc1 (centres undefined) | 15 µM (active) | –
O=c1cc(CO)occ1O | inactive | –
COc1ccc2[nH]c(S(=O)Cc3ncc(C)c(OC)c3C)nc2n1 (centres undefined) | inactive | –
CCCn1cnc2c1c(=O)n(CCCCC(C)=O)c(=O)n2C | inactive | –
CC(=O)O[C@@]12CO[C@@H]1C[C@H](O)[C@@]1(C)C(=O)[C@H](O)C3=C(C)[C@@H](OC(=O)[C@H](O)[C@@H](NC(=O)OC(C)(C)C)c4ccccc4)C[C@@](O)([C@@H](OC(=O)c4ccccc4)[C@H]21)C3(C)C | 0.0027 µM (active) | –
C[C@H](NC(CCc1ccccc1)C(=O)O)C(=O)N1CCC[C@H]1C(=O)O (some centres undefined) | inactive | –
NC1[C@H]2CN(c3nc4c(cc3F)c(=O)c(C(=O)O)cn4-c3ccc(F)cc3F)C[C@@H]12 (some centres undefined) | 2.99 µM (active) | –
CC(=O)NC(Cc1ccccc1)C(=O)O (centres undefined) | inactive | –
COc1ccc2cc1Oc1cc3c(cc1OC)CC[N+](C)(C)[C@H]3Cc1ccc(cc1)Oc1c(OC)c(OC)cc3c1[C@@H](C2)[N+](C)(C)CC3 | inactive | –
CC1(C)S[C@@H]2[C@H](NC(=O)Cc3ccccc3)C(=O)N2[C@H]1C(=O)O (tested in a mixture with another compound) | inactive | –
CC(COc1ccccc1)NC(C)C(O)c1ccc(O)cc1 (centres undefined) | inactive | –
C[C@@H]1CCN(C(=O)[C@H](CCCN=C(N)N)NS(=O)(=O)c2cccc3c2NC[C@H](C)C3)[C@@H](C(=O)O)C1 | inactive | –
CNCC(O)c1ccc(O)c(O)c1 (centres undefined) | inactive | –
CCN(CC)C(=O)Nc1ccc(OCC(O)CNC(C)(C)C)c(C(C)=O)c1 (centres undefined) | inactive | –
COc1cc(C)c(Cc2cnc(N)nc2N)cc1OC | inactive | –
NCCNCCNCCNCCN | – | -1.38% [at 9.23 µM] (inactive)
CCOC(=O)c1ccc(O)cc1 | inactive | –

SMILES | Potency | activity change, negative = viability loss
CC(=O)Oc1ccc(C2(c3ccc(OC(C)=O)cc3)C(=O)Nc3ccccc32)cc1 | inactive | –
COC(=O)[C@H]1[C@H]2C[C@@H]3c4[nH]c5cc(OC)ccc5c4CCN3C[C@H]2C[C@@H](OC(=O)COc2ccc(OC)cc2)[C@@H]1OC | inactive | –
Nc1ccc(S(=O)(=O)NC(=O)c2ccccc2)cc1 | inactive | –
CCCOC(=O)c1ccccc1 | inactive | –
CC1=C(/C=C/C(C)=C/C=C/C(C)=C/C(=O)O)C(C)(C)CCC1 | 21.1 µM (active) | –
CC(=O)OCC(=O)[C@@]1(O)CC[C@H]2[C@@H]3CCC4=CC(=O)CC[C@]4(C)[C@H]3C(=O)C[C@@]21C | inactive | –
Cc1ccc(C(C)C)cc2c(C)ccc1-2 | inactive | –
CC1(C)[C@@H]2CC[C@@]1(C)C(=O)C2 | inactive | –
CC(CN1c2ccccc2Sc2ccccc21)N(C)C (centres undefined) | 16.8 µM (active) | –
COc1ccc(S(=O)(=O)Nc2nnc(CC(C)C)s2)cc1 | inactive | –
CSc1ccc2c(c1)N(CCC1CCCCN1C)c1ccccc1S2 (centres undefined) | 5.96 µM (active) | –
CCOC(CN1CCN(CC(C)C(=O)c2ccccc2)CC1)c1ccccc1 (centres undefined) | inactive | –
N[C@H](C(=O)O)c1ccc(O)cc1 | inactive | –
C/C(=C(\CCOP(=O)(O)O)SC(=O)c1ccccc1)N(C=O)Cc1cnc(C)nc1N | – | 9.34% [at 4.96 µM] (inactive)
Cc1ncc([N+](=O)[O-])n1CC(O)CCl (centres undefined) | inactive | –
Nc1ncnc2c1ncn2[C@@H]1O[C@H](CO)[C@@H](O)[C@H]1O | 9.44 µM (active) and inactive | –
CN(N=O)C(=O)N[C@@H]1[C@@H](O)[C@H](O)[C@@H](CO)O[C@@H]1O | inactive | –
